# Experimental data from the supplement of paper PMC7393113.
# ± gives the standard deviation of the averaged measurements.
# Tested on: iBMDM (immortalised mouse bone-marrow-derived macrophages), LPS-stimulated
# Assay: mitochondrial superoxide (MitoSOX fluorescence) fold increase over unstimulated control; higher = more LPS-induced mitochondrial ROS (less inhibition)
# Conditions: inhibitor concentration: 500 nM; LPS: 100 ng/ml; time after LPS: 4 h
# Method in brief: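 Immortalised mouse bone-marrow-derived macrophages in black 96-well plates were kept in phenol-red-free 1% FCS/DMEM for 20 h, pretreated 30 min with kinase inhibitors (500 nM), loaded with 1 μM MitoSox for 10 min and then given LPS (100 ng/ml). Fluorescence at excitation/emission 510/580 nm was read on a ClarioStar plate reader every 60 min for 4 h, with wells in triplicate. Mitochondrial superoxide is given as fold induction over untreated macrophages, averaged across replicates.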
row,SMILES,mitochondrial superoxide
1,Cc1ccccc1CN1C2=NCCN2C(=O)C2=C1CCN(Cc1ccccc1)C2,1.34 ± 0.13
2,O=C(Nc1ccc(OC(F)(F)F)cc1)c1sccc1NCc1ccnc2ccccc12,1.25 ± 0.031
3,Cn1cc(-c2cnn3c(N)c(Br)c([C@@H]4CCCNC4)nc23)cn1,1.54 ± 0.11
4,Cn1cc(-c2ccc3nnc(C(F)(F)c4ccc5ncccc5c4)n3n2)cn1,1.5 ± 0.019
5,Cc1ccccc1-n1c(Cn2nc(-c3cccc(O)c3)c3c(N)ncnc32)nc2cccc(C)c2c1=O,1.42 ± 0.034
6,CC(C)(C)c1cc(NC(=O)Nc2ccc(-c3cn4c(n3)sc3cc(OCCN5CCOCC5)ccc34)cc2)no1 [Quizartinib (AC220)],1.31 ± 0.042
7,Cn1c(Nc2ccc(C(F)(F)F)cc2)nc2cc(Oc3ccnc(-c4ncc(C(F)(F)F)[nH]4)c3)ccc21,1.33 ± 0.066
8,CC(C)(C)n1nc(-c2ccc(Cl)cc2)c2c(N)ncnc21,1.31 ± 0.079
9,O=C1NC(=O)/C(=C/c2ccc3nccc(-c4ccncc4)c3c2)S1,1.33 ± 0.1
10,Nc1nc(Nc2ccc(S(N)(=O)=O)cc2)nn1C(=O)c1c(F)cccc1F,1.11 ± 0.021
11,Cc1ccc(-c2nn(C(C)(C)C)c3ncnc(N)c23)cc1,1.34 ± 0.046
12,COc1ncc(-c2ccc3nccc(-c4ccnnc4)c3c2)cc1NS(=O)(=O)c1ccc(F)cc1F,1.52 ± 0.077
13,N#Cc1c(Oc2ccc(F)c(NC(=O)Cc3cccc(C(F)(F)F)c3)c2)ccc2nc(NC(=O)C3CC3)sc12,1.66 ± 0.076
14,CNC(=O)c1cc(Oc2ccc(NC(=O)Nc3ccc(Cl)c(C(F)(F)F)c3)c(F)c2)ccn1 [Regorafenib (BAY 73-4506)],1.71 ± 0.062
